# In the library only some 3.6% were active in any assay of this set; here they are far more common.
# IkB sig inh – IkB pathway inhibition in ABC-DLBCL cells; ABC-DLBCL IkBa-CBG/CBR dual luciferase ratio, 4 h; response scale: scaled: untreated 0%, proteasome inhibitor 100%; actives 0.04% (n = 110,000); AID 445; Potency, µM (doses to about 57.1 µM), for the others: top-dose IkBa stabilization activation; active = well fitted curve in the direction sought with a large enough effect in the signal ratio, not every such curve was filed as active; inconclusive = small, poorly fitted or top-dose-only effect, or a change in a side signal; the % refers to the signal ratio;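 note: the direction sought is a rising ratio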
#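 Luminescence ratio of IκBα-fused green versus native red beetle luciferase in OCI-Ly3 cells, 4 h post-doxycycline with compound; red signal alone, scaled from basal (0%) to zero light (-100%), flagged nonspecific or cytotoxic effects.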
# ERK AVP inh – inhibitors of vasopressin-stimulated ERK signaling pathway. HEK293-V1b, vasopressin-stimulated pERK AlphaScreen. Potency, µM (highest dose often 57.5 µM), inactives show at the highest dose activity, negative = inhibition, hits mostly inhibitors. actives 0.99% (n = 72,000). AID 995; note: % is set by controls: 0 for no effect and ±100 for the full control effect; nearly all actives have a fitted effect of over 55% in size
#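 HEK293 cells stably expressing V1b receptor, seeded overnight in 1% FBS, were treated with compounds for 30 min at 37C, then stimulated 5 min with 25 nM vasopressin; phospho-ERK read by AlphaScreen SureFire after lysis.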
# TSHR agonist – TSH receptor (human) agonism; AID 926; actives 0.48% (n = 73,000); HEK293-CNG-TSHR cells (CNG channel as cAMP sensor), membrane potential dye, cAMP; P16473; Potency, µM (doses to about 57.1 µM), inactives show at the highest dose activation, usual class: activators; active = well fitted activation curve with a large enough effect in the main read-out, with a control signal flat, not every such curve was filed as active; inconclusive = small, poorly fitted or top-dose-only effect, or a change in a side signal; inactive = no such curve, though single readings can be large or run the other way; % of control where 0% means no effect;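 note: the control signal comes from parental cells without the receptor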
# Target sequence (P16473 whole entry, looked up): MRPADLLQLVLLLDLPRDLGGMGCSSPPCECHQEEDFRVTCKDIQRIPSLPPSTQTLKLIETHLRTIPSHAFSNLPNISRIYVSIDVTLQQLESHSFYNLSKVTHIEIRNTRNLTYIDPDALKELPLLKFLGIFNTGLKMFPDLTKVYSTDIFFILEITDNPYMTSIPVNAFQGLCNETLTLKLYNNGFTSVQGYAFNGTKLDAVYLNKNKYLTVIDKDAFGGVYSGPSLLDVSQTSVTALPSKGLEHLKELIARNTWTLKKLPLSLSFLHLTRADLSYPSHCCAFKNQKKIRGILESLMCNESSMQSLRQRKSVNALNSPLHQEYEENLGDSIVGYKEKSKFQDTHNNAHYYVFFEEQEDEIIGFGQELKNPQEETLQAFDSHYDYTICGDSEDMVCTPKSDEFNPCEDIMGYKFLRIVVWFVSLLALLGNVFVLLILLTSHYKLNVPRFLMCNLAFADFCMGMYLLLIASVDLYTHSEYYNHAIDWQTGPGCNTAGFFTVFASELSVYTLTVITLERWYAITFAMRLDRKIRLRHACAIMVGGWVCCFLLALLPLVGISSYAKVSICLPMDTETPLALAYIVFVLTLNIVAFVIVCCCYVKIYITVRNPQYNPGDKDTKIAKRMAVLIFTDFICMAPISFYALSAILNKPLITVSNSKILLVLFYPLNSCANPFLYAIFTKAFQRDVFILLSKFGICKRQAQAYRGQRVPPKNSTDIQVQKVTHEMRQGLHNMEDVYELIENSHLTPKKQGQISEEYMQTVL
#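 cAMP rise detected as CNG-channel membrane depolarization by fluorescent dye (emission 590 nm), 30 min after compound, following 60 min dye loading containing 100 uM RO 20-1724 at room temperature. Cells: TSHR/CNG HEK 293, with parental CNG HEK 293 as control.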
# HEK293 cAMP ctrl – parental HEK293 cAMP activation (counter-screen); parental HEK293 CNG cAMP sensor, membrane potential fluorescence; Potency, µM (top dose mostly 57.1 µM), for the others: at the highest dose activation, actives largely listed as activators; actives 2.5% (n = 73,000); AID 938; note: % of control where 0% means no effect; nearly all actives have a fitted effect of over 55% in size
#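 Parental HEK 293 cells stably expressing a modified CNG channel (no TSHR) report cAMP rise as membrane depolarization. Membrane potential dye with 100 uM RO 20-1724 was loaded for 60 min at room temperature, then compound added for 30 min; fluorescence read at 590 nm.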
# CRE-bla Fsk – alters forskolin-stimulated CRE reporter signaling in CHO cells; Potency, µM (highest dose often 38.2 µM), without a hit: top-dose activity change, negative = inhibition, usual class: activators; CHO CRE-bla reporter (cAMP response element driving beta-lactamase), forskolin EC10, beta-lactamase ratio; actives 2.5% (n = 71,000); active = well fitted activation curve with a large enough effect in the signal ratio, with a control signal flat, not every such curve was filed as active; inconclusive = small, poorly fitted or top-dose-only effect, or effect the other way, or a change in a side signal; the % refers to the signal ratio; note: % of control where 0% means no effect
#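 Beta-lactamase reporter under a cAMP responsive element in CHO cells; compounds tested in titration series against EC10 NKH 477, 3 h at 37 °C. Read-out: CCF4 FRET ratio 460nm/530nm (excitation 405nm) giving %Activity, fitted to AC50.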
# * marks the source's active call; other numbers are inactive results; ? = inconclusive; . = no result given; [ ] = remark or other dose. Unless noted, calls come from the whole dose curve; as a rule, active = well fitted curve in the direction sought with a large enough effect; inconclusive = small, poorly fitted or top-dose-only effect, or another doubt; inactive = no such curve, though single readings can be large; an effect the other way counts as inactive or inconclusive. Potency is the fitted concentration of half-maximal effect.
SMILES,IkB sig inh,ERK AVP inh,TSHR agonist,HEK293 cAMP ctrl,CRE-bla Fsk
COc1ccc(NC(=O)C2CCN(c3nc(C)nc4c3CCC4)CC2)cc1,?,7.7%,?,31.6µM*,-4.7%
COc1ccc(C(=O)Nc2cc(Cl)ccc2Cl)c(OC)n1,-3.0%,27.0%,.,10.0%,-21.5%
CCSc1nc2c([nH]c3ccccc32)c(=O)n1-c1ccc(F)cc1,-2.0%,.,.,.,.
Clc1ccc(C(c2nnnn2C2CCCCC2)N(Cc2cccnc2)Cc2ccco2)cc1 (stereo unspecified),?,-3.2%,?,3.16µM*,-2.5%
Fc1ccc(Nc2nc(-c3cccc(Cl)c3)c3c(n2)-c2ccccc2OC3)c(F)c1,-0.8%,.,.,.,.
Cc1c(C(=O)Nc2ccccc2)sc2nc(-c3ccccc3)cn12,?,4.7%,?,31.6µM*,-9.4%
Cc1nc2ccccc2c2oc(C(=O)N3CCc4ccccc43)cc12,-4.6%,?,8.3%,10.2%,0.398µM*
Cc1cc(/C=N/n2cnnc2)c(C)n1-c1cc(Cl)ccc1Cl,3.7%,-22.4%,?,?,2µM*
CCn1c(CCNC(=O)c2ccc(OC)c(OC)c2)nc2ccccc21,0.8%,-9.1%,?,?,12.6µM*
O=C(c1ccco1)N1CCN(C(=O)N2c3ccccc3Sc3ccccc32)CC1,23.4%,?,.,26.7%,1µM*
CCOC(=O)C1=C(CS(=O)(=O)c2ccccc2)NC(=O)NC1c1ccccc1OCC (stereo unspecified),-0.5%,-2.7%,-2.8%,10.0%,-3.0%
Cc1cc(Cl)ccc1OC(C)C(=O)Nc1ccccc1N1CCOCC1 (stereo unspecified),?,17.1%,?,25.1µM*,0.4%
COc1ccc(CN(C)S(=O)(=O)c2nnc(NC(=O)C(C)C)s2)cc1OC,-1.8%,.,.,.,.
Cc1cccc(NC(=O)c2sc3nc(-c4ccccc4)cn3c2C)n1,?,-1.7%,?,25.1µM*,?
O=C(c1ccco1)N1c2ccccc2Sc2ccccc21,?,22.3%,?,20µM*,-8.9%
O=C(N[C@@H](c1ccccc1)[C@@H]1C[C@H]1C(=O)NCc1ccccn1)OCc1ccccc1,.,8.9%,15.9%,11.8%,-5.8%
Cc1onc(-c2c(F)cccc2Cl)c1C(=O)N[C@@H]1C(=O)N2[C@H]1SC(C)(C)[C@H]2C(=O)O,0.7%[11.4 µM],12.8%[11.5 µM],4.8%[11.4 µM],-8.8%[11.4 µM],5.7%[7.6 µM]
O=C1c2oc3ccccc3c(=O)c2C(c2cccc(Br)c2)N1Cc1ccco1 (stereo unspecified),7.5%,-25.8%,?,12.6µM*,-24.2%
Cc1nc(CC(=O)Nc2nc(-c3ccccc3)cs2)cs1,?,13.2%,14.5%,28.3%,3.4%
COc1ccc(C2C(C(=O)Nc3cc(C)on3)c3ccccc3C(=O)N2C)cc1 (stereo unspecified),1.9%,10.6%,?,?,?
CCS(=O)(=O)N1CCc2cc(C(=O)NCCc3ccc(OC)cc3)ccc21,9.2%,.,.,.,.
COc1ccc(CCNC(=O)CNCC2CCCO2)cc1OC (stereo unspecified),-0.8%,2.4%,1.3%,6.3%,4.9%
COc1ccc(NC(=O)C2CC(c3cc(OC)c(OC)c(OC)c3)=NO2)cc1OC (stereo unspecified),0.6%,-6.0%,-7.0%,5.5%,?
COCCOC(=O)c1[nH]c2c(c1C)C(=O)CC(c1ccccc1)C2 (stereo unspecified),1.2%,22.7%,1.1%,-3.2%,?
CC1CC(N(C(=O)c2ccco2)c2ccccc2)c2ccccc2N1 (stereo unspecified),?,7.7%,12.6µM*,26.6%,5.3%
SMILES,IkB sig inh,ERK AVP inh,TSHR agonist,HEK293 cAMP ctrl,CRE-bla Fsk
COCCn1nnnc1C(c1ccc(OC)cc1OC)N1CCN(c2ccccc2F)CC1 (stereo unspecified),0.3%,1.1%,?,25.1µM*,-14.4%
COc1ccccc1CNc1ncncc1-c1ccccc1OC,-1.8%[11.4 µM],-11.3%,?,10µM*,15.2%
CCOC(=O)c1c(NC(=O)c2cc(C(C)C)on2)sc(C)c1C,-1.8%,.,.,.,.
C[C@H](OP(=O)(O)O)[C@H](N)C(=O)O,0.4%[11.4 µM],12.9%[11.5 µM],0.0%[11.4 µM],4.0%[11.4 µM],-4.7%[7.6 µM]
Cc1cc(C)c2c(=O)[nH]c(SCC(=O)Nc3ccccc3)nc2n1,8.2%,30.2%,.,22.2%,5.01µM*
Cc1noc(C)c1C(=O)Nc1nc(C23CC4CC(CC(C4)C2)C3)cs1,?,20µM*,12.6%,3.9%,?
CCCn1c(NC(=O)c2ccccc2)nc2ccccc21,?,11.9%,?,?,?
CCOC(=O)Nc1ccc2c(c1)N(C(=O)N(CC)CC)c1ccccc1CC2,2.2%,6.2%,3.16µM*,5.9%[11.4 µM],?
Cc1nnc2sc(-c3ccncc3)nn12,0.8%,-20.9%,.,4.7%,10.9%
Cc1cc(NCCCN2CCOCC2)n2ncc(-c3ccccc3)c2n1,5.0%,18.0%,-2.8%[11.4 µM],-7.7%,?
CC(C)c1cccc2cc3c(nc12)-c1cccc(=O)n1C3,.,-7.6%,?,?,?
CCCOc1ccc(/C(O)=C2/C(=O)C(=O)N(c3cc(C)on3)C2c2ccc(C(=O)OC)cc2)cc1 (stereo unspecified),-0.1%,-14.9%,29.5%,18.3%,7.8%
Cc1cc(N2CCOCC2)nc2cc(O)ccc12,-3.8%,.,?,6.31µM*,?
CCCn1nnnc1SCC(=O)NCc1ccc2c(c1)OCO2,1.8%,4.8%,0.7%,15.8%,-3.0%
CCOC(=O)c1ccccc1NC(=O)c1cccs1,-3.7%,28.9%,?,25.1µM*,?
CCOC(=O)c1c(C)[nH]c(C)c1C(=O)COc1ccc(NC(=O)c2ccco2)cc1,-0.5%,25.1µM*,-1.6%,0.6%,?
CCOC(=O)c1[nH]c2ccc(OC)cc2c1NC(=O)CN1CCC2(CC1)OCCO2,-1.1%,-6.6%,1.2%,-6.0%,10µM*
COc1ccc(OC)c(S(=O)(=O)N2CCCCCC2)c1,-1.8%,-21.6%,-0.1%,22.9%,1.6%
Cc1cccc(NC(=O)c2sc3nc(-c4ccc(F)cc4)cn3c2C)n1,?,24.9%,?,20µM*,?
N#CCCn1c(=O)c(CCc2ccccc2)nc2cnc(Oc3cccc(Cl)c3)nc21,1.5%[11.4 µM],6.5%,?,5.01µM*,9.2%
O=C(CCNS(=O)(=O)c1cccc2nsnc12)NCc1cccs1,-0.8%,12.4%,5.0%,6.0%,-3.9%
CCCCC(C=O)CC (stereo unspecified),-1.5%,8.6%,?,?,-2.7%
O=C(Nc1cn(-c2ccccc2)nc1-c1cccs1)c1ccco1,0.5%,-21.0%,?,31.6µM*,3.4%

# Source: PubChem (National Center for Advancing Translational Sciences (NCATS))
